The panel holds about 83,000 compounds, 20% with a hit somewhere; the sample as a whole holds those more often.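 Note: values are percent growth. 100 is the growth of untreated cells, values between 100 and 0 indicate rising inhibition; between -100 and 0 indicates cell death.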 Activity calls are given as the source filed them. Rule for the calls: active = growth percent below 10; inactive = the rest.
tested on: PC-3 prostate; experiment: NCI-60 one-dose screen, 48 h (100 = growth as untreated, 0 = no growth, -100 = all killed); conditions: 10 µM unless noted

Row | Structure (SMILES) | growth
1 | CCOC(=O)c1c(-c2ccccc2)n2c(=O)cc(C)c3c(O)c(O)cc1c32 | 41.7% (inactive)
2 | CCOC(=O)c1n[nH]n2c1nc(=O)c1cnn(C)c12 | 97.7% (inactive)
3 | COc1cccc(/C=C/C(=O)c2cc3c(N)c(C(=O)Nc4cccc(Cl)c4C)sc3nc2C)c1 | 13.9% (inactive)
4 | COc1ccc2cc(-c3ccc(-c4ccc(C(=N)N)s4)s3)ccc2c1 | 23.1% (inactive)
5 | O=C1NC(=C(Cl)Cl)/C(=N/S(=O)(=O)NCCc2c[nH]c3ccccc23)N1 | 83.5% (inactive)
6 | CC[C@]12C=CCN3CC[C@@]4(c5ccc(OC)cc5N(C)[C@H]4[C@@](O)(C(=O)OC)[C@@H]1OC(=O)CCCN1CCOCC1)[C@@H]32 | 105% (inactive)
7 | Nc1ccc([N+](=O)[O-])cc1N=C/C=C/c1ccccc1 | 72.4% (inactive)
8 | Cc1nc2sc(C(=O)Nc3ccc(Cl)cc3)c(N)c2cc1C(O)c1ccccc1 (stereo not given) | 21.9% (inactive)
9 | S=c1[nH]c2cc(Cl)ccc2o1 | 88% (inactive)
10 | CN(C)c1ccc(/C=C2/C=C(c3ccccc3)OC2=O)cc1 | 96.9% (inactive)
11 | COc1ccc(-c2ccc(=O)oc2C#Cc2cc(OC)c(OC)c(OC)c2)cc1O | 23.3% (inactive)
12 | C#Cc1cccc(Nc2nc3ccc([N+](=O)[O-])cc3nc2Nc2cccc(C#C)c2)c1 | -41.9% (active)
13 | CC(C(=O)O)n1c(O)c(C=Nc2cccnc2)sc1=S (stereo not given) | 88% (inactive)
14 | O=C(/C=C/c1ccc(Br)cc1)c1ccc(-n2cc(CN3CCN(c4cc5c(cc4F)c(=O)c(C(=O)O)cn5C4CC4)CC3)nn2)cc1 | 82% (inactive)
15 | Cn1cccc1/C=C1\C(=O)Nc2ccccc21 | 94.2% (inactive)
16 | O=C1N[C@@H]2[C@@H](O)[C@@H](O)[C@H](O)C[C@H]2c2cc3c(c(O)c21)OCCO3 | -9.66% (active)
17 | Cc1ccc2[nH]c(-c3ccc(S(C)(=O)=O)cc3)c(/C=N/N=C(N)N)c2c1 | 39.9% (inactive)
18 | CCOC(=O)c1c(C)nc2c(c1N)CC(=O)N2Cc1cc(OC)c(OC)c(OC)c1 | 52.4% (inactive)
19 | COc1ccc2nc(SCC(=O)Nc3ccccc3C)[nH]c2c1 | 84.5% (inactive)
20 | Cc1cc(C)cc(Nc2ccc([N+](=O)[O-])c(NCCN3CCOCC3)n2)c1 | 17.2% (inactive)

Row | Structure (SMILES) | growth
21 | Cc1ccc(C)n1/C=C/n1c(C)ccc1C | 62.8% (inactive)
22 | Oc1c(CN2CCCC2)cc(COCc2ccccc2)c2cccnc12 | 24.9% (inactive)
23 | CCc1cccc(Sc2cc(C(=O)N3Cc4ccc(OCCN(C)C)cc4C3)ccc2O)c1 | 54.6% (inactive)
24 | O=P(O)(O)OCC1OC(n2cnc3c(NCc4ccccc4)ncnc32)C(O)C1O (stereo not given) | 19.2% (inactive)
25 | C=CCN=C(N)SCCCCCCSC(N)=NCC=C | 68.5% (inactive)
26 | COc1ccc(Cn2cc(C(=O)N=Nc3c(O)[nH]c4c(Cl)cccc34)nn2)cc1 | 96.7% (inactive)
27 | O=C(Nc1ccccc1)c1sc(-c2ccccc2)cc1O | 95.2% (inactive)
28 | CS(=O)(=O)Nc1cc(-c2ccc3ncnc(Nc4ccc5c(cnn5Cc5cccnc5)c4)c3c2)cnc1Cl | 52.2% (inactive)
29 | CC1(C)CC[C@]2(C(=O)O)CC[C@]3(C)C(=CC[C@@H]4[C@@]5(C)C[C@@H](Cc6cn([C@@H]7O[C@H](CO)[C@@H](O)[C@H](O)[C@H]7O)nn6)[C@H](O)C(C)(C)[C@@H]5CC[C@]43C)[C@@H]2C1 | 93.4% (inactive)
30 | CCN1C(=O)N(CC)C2C1NN=c1s/c(=C\c3ccccc3Br)c(=O)n12 (stereo not given) | 23.2% (inactive)
31 | Cc1ccc(Nc2nc(-c3ccc(F)cc3)c(C#N)c(=O)n2C)cc1 | 67.9% (inactive)
32 | N#Cc1c(N2CCOCC2)nc(=S)[nH]c1-c1ccccc1 | 47% (inactive)
33 | COc1cccc(/C=C/C(=O)c2cc3c(N)c(C(=O)Nc4ccccc4C)sc3nc2C)c1 | 45.3% (inactive)
34 | COc1ccc(C2=NN(C(C)=O)C(c3ccc(Oc4ccnc5cc(Cl)ccc45)c(OC)c3)C2)cc1 (stereo not given) | 56% (inactive)
35 | CCOC(=O)C/C(=N\Nc1cc(=O)[nH]c2ccc(Cl)cc12)C(=O)OCC | 88.3% (inactive)
36 | COC(=O)C1=C(C)NC(C)=C(C(=O)OCC(C)C)C1c1ccccc1[N+](=O)[O-] (stereo not given) | 35.8% (inactive)
37 | Cc1ccc(S(=O)(=O)n2cc(C3C(Cl)C(=O)N3c3ccc(N4CCOCC4=O)cc3)c3ccccc32)cc1 (stereo not given) | 43.5% (inactive)
38 | CS(=O)(=O)Nc1cncc(-c2ccc3ncnc(Nc4ccc(F)c(Cl)c4)c3c2)c1 | 34.5% (inactive)
39 | N=C(N)c1ccc(-c2ccc(-c3ccc(F)cc3)s2)s1 | -24.2% (active)
40 | CCN(CC)c1ccc(/C=N/NC(=O)c2ccc(Nc3ccnc(C(F)(F)F)c3)cc2)c(O)c1 | 19.6% (inactive)

tested on: SK-MEL-5 melanoma; experiment: as above; conditions: 10 µM unless noted

Row | Structure (SMILES) | growth
41 | CCOC(=O)c1c(-c2ccccc2)n2c(=O)cc(C)c3c(O)c(O)cc1c32 | 41.9% (inactive)
42 | CCOC(=O)c1n[nH]n2c1nc(=O)c1cnn(C)c12 | 105% (inactive)
43 | COc1cccc(/C=C/C(=O)c2cc3c(N)c(C(=O)Nc4cccc(Cl)c4C)sc3nc2C)c1 | -31.3% (active)
44 | COc1ccc2cc(-c3ccc(-c4ccc(C(=N)N)s4)s3)ccc2c1 | 95.1% (inactive)
45 | O=C1NC(=C(Cl)Cl)/C(=N/S(=O)(=O)NCCc2c[nH]c3ccccc23)N1 | 74.3% (inactive)
46 | CC[C@]12C=CCN3CC[C@@]4(c5ccc(OC)cc5N(C)[C@H]4[C@@](O)(C(=O)OC)[C@@H]1OC(=O)CCCN1CCOCC1)[C@@H]32 | 103% (inactive)
47 | Nc1ccc([N+](=O)[O-])cc1N=C/C=C/c1ccccc1 | 56.5% (inactive)
48 | Cc1nc2sc(C(=O)Nc3ccc(Cl)cc3)c(N)c2cc1C(O)c1ccccc1 (stereo not given) | 30.4% (inactive)
49 | S=c1[nH]c2cc(Cl)ccc2o1 | 99% (inactive)
50 | CN(C)c1ccc(/C=C2/C=C(c3ccccc3)OC2=O)cc1 | 87% (inactive)
51 | COc1ccc(-c2ccc(=O)oc2C#Cc2cc(OC)c(OC)c(OC)c2)cc1O | -13.6% (active)
52 | C#Cc1cccc(Nc2nc3ccc([N+](=O)[O-])cc3nc2Nc2cccc(C#C)c2)c1 | -88.9% (active)
53 | CC(C(=O)O)n1c(O)c(C=Nc2cccnc2)sc1=S (stereo not given) | 95.5% (inactive)
54 | O=C(/C=C/c1ccc(Br)cc1)c1ccc(-n2cc(CN3CCN(c4cc5c(cc4F)c(=O)c(C(=O)O)cn5C4CC4)CC3)nn2)cc1 | 91.1% (inactive)
55 | Cn1cccc1/C=C1\C(=O)Nc2ccccc21 | 56.6% (inactive)
56 | O=C1N[C@@H]2[C@@H](O)[C@@H](O)[C@H](O)C[C@H]2c2cc3c(c(O)c21)OCCO3 | -52.1% (active)
57 | Cc1ccc2[nH]c(-c3ccc(S(C)(=O)=O)cc3)c(/C=N/N=C(N)N)c2c1 | 29.1% (inactive)
58 | CCOC(=O)c1c(C)nc2c(c1N)CC(=O)N2Cc1cc(OC)c(OC)c(OC)c1 | 23% (inactive)
59 | COc1ccc2nc(SCC(=O)Nc3ccccc3C)[nH]c2c1 | 95.7% (inactive)
60 | Cc1cc(C)cc(Nc2ccc([N+](=O)[O-])c(NCCN3CCOCC3)n2)c1 | -20.3% (active)

Row | Structure (SMILES) | growth
61 | Cc1ccc(C)n1/C=C/n1c(C)ccc1C | 98.7% (inactive)
62 | Oc1c(CN2CCCC2)cc(COCc2ccccc2)c2cccnc12 | -11.1% (active)
63 | CCc1cccc(Sc2cc(C(=O)N3Cc4ccc(OCCN(C)C)cc4C3)ccc2O)c1 | 26.5% (inactive)
64 | O=P(O)(O)OCC1OC(n2cnc3c(NCc4ccccc4)ncnc32)C(O)C1O (stereo not given) | 84.1% (inactive)
65 | C=CCN=C(N)SCCCCCCSC(N)=NCC=C | 101% (inactive)
66 | COc1ccc(Cn2cc(C(=O)N=Nc3c(O)[nH]c4c(Cl)cccc34)nn2)cc1 | 101% (inactive)
67 | O=C(Nc1ccccc1)c1sc(-c2ccccc2)cc1O | 83.7% (inactive)
68 | CS(=O)(=O)Nc1cc(-c2ccc3ncnc(Nc4ccc5c(cnn5Cc5cccnc5)c4)c3c2)cnc1Cl | 50.9% (inactive)
69 | CC1(C)CC[C@]2(C(=O)O)CC[C@]3(C)C(=CC[C@@H]4[C@@]5(C)C[C@@H](Cc6cn([C@@H]7O[C@H](CO)[C@@H](O)[C@H](O)[C@H]7O)nn6)[C@H](O)C(C)(C)[C@@H]5CC[C@]43C)[C@@H]2C1 | 100% (inactive)
70 | CCN1C(=O)N(CC)C2C1NN=c1s/c(=C\c3ccccc3Br)c(=O)n12 (stereo not given) | -17.6% (active)
71 | Cc1ccc(Nc2nc(-c3ccc(F)cc3)c(C#N)c(=O)n2C)cc1 | 77.2% (inactive)
72 | N#Cc1c(N2CCOCC2)nc(=S)[nH]c1-c1ccccc1 | 63% (inactive)
73 | COc1cccc(/C=C/C(=O)c2cc3c(N)c(C(=O)Nc4ccccc4C)sc3nc2C)c1 | 52.4% (inactive)
74 | COc1ccc(C2=NN(C(C)=O)C(c3ccc(Oc4ccnc5cc(Cl)ccc45)c(OC)c3)C2)cc1 (stereo not given) | 65.8% (inactive)
75 | CCOC(=O)C/C(=N\Nc1cc(=O)[nH]c2ccc(Cl)cc12)C(=O)OCC | 98.7% (inactive)
76 | COC(=O)C1=C(C)NC(C)=C(C(=O)OCC(C)C)C1c1ccccc1[N+](=O)[O-] (stereo not given) | 38% (inactive)
77 | Cc1ccc(S(=O)(=O)n2cc(C3C(Cl)C(=O)N3c3ccc(N4CCOCC4=O)cc3)c3ccccc32)cc1 (stereo not given) | 43.8% (inactive)
78 | CS(=O)(=O)Nc1cncc(-c2ccc3ncnc(Nc4ccc(F)c(Cl)c4)c3c2)c1 | -50.1% (active)
79 | N=C(N)c1ccc(-c2ccc(-c3ccc(F)cc3)s2)s1 | 77.6% (inactive)
80 | CCN(CC)c1ccc(/C=N/NC(=O)c2ccc(Nc3ccnc(C(F)(F)F)c3)cc2)c(O)c1 | -50.6% (active)

— PubChem BioAssay (NCI)
